Measurements taken from PubChem BioAssay (NCI).
This is part of a sample that, as a whole, favours compounds with a hit. Of some 79,000 tested, about 15% had one in any assay. Cut-off read from the data, not from the text of the source: active = growth inhibition above about 70%; inactive = the rest.

Assays:
[1] = NCI Yeast Anticancer Drug Screen. Data for the rad50 strain (AID 155);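 note: 0% = growth of vehicle-only cultures of the same strain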; settings: S. cerevisiae rad50 strain growth inhibition; at 50.0 µM; hits give high values
Outline: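 DNA repair mutant yeast, compound exposure, growth read-out; inhibition is taken relative to vehicle.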

[2] = NCI Yeast Anticancer Drug Screen. Data for the mec2-1 strain (AID 157); settings: S. cerevisiae mec2-1 strain, at 50.0 µM, hits give high values
Outline: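 Strain: mec2-1 (DNA repair/cell cycle alteration). Compound exposure, then growth measured; inhibition expressed relative to vehicle.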

[3] = NCI Yeast Anticancer Drug Screen. Data for the mlh1 rad18 strain (AID 175); settings: S. cerevisiae mlh1 rad18 strain growth inhibition; at 50.0 µM; hits give high values
Outline: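 Read-out is yeast growth inhibition, calculated against vehicle-only controls. The compound was applied to a strain engineered with DNA damage repair alterations.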

Measured: growth inhibition

COc1cc(/C=C2/SC(=S)NC2=O)cc(OC)c1OC
inactive: [1] 16.8% | [2] -1.4% | [3] 19.4%

S=C1SCN(Cc2ccccc2)CN1Cc1ccccc1
inactive: [1] -10.1% | [2] -26.1% | [3] -13.3%

C[Si]1(C)N[Si](C)(C)N[Si](C)(C)N1
inactive: [1] 13.2% | [2] -19.6% | [3] 2.3%

CCN(CC)c1ccc(N=Cc2ccccc2S(=O)(=O)O)cc1
inactive: [1] 0.9% | [2] -11.4% | [3] 34%

COc1cc(/C=N/N2C(=O)c3ccccc3C2=O)ccc1O
inactive: [1] 26.8% | [2] 8.1% | [3] 25.9%

COC(=O)C1=CCCC2CN3CCc4c([nH]c5ccccc45)C3CC12 (stereo unspecified)
inactive: [1] 13.8% | [2] -7.8% | [3] 18%

CC1=NN(c2ccccc2)C(=O)/C1=C\c1ccc(N(CCC#N)CCC#N)cc1
inactive: [1] 6.85% | [2] -4.95% | [3] 21.9%

CCO/C=C1\SC(=S)N(c2ccc(C(=O)O)cc2)C1=O
inactive: [1] -6.05% | [2] -16.3% | [3] 13.2%

CSc1sc2cc([N+](=O)[O-])ccc2[n+]1C
inactive: [1] -0.4% | [2] -7.6% | [3] 55.4%

COC(=O)C(C)CN1CC(C)OC(C)C1 (stereo unspecified)
inactive: [1] -25.2% | [2] -26.2% | [3] -13.2%

C[n+]1ccc(/C=C\c2ccc3c(c2)OCO3)cc1
inactive: [1] -1.4% | [2] -26.9% | [3] 2.6%

COc1cc(/C=N\Nc2ccccc2[N+](=O)[O-])cc(OC)c1OC
inactive: [1] -11.4% | [2] -25.4% | [3] -12.9%

COc1ccc(COC(=O)N=[N+]=[N-])cc1
inactive: [1] 19.1% | [2] 3.85% | [3] 13.4%

CN(Cc1ccccc1)Cc1ccccc1
inactive: [1] 8.4% | [2] -3.9% | [3] 14.7%

C[n+]1ccccc1/C=C/c1cccc(O)c1
inactive: [1] 14% | [2] -19.9% | [3] 17.8%

O=C1OC(=O)C2C1OC1C(=O)OC(=O)C12 (stereo unspecified)
inactive: [1] -35.6% | [2] -33.1% | [3] -28.1%

Cc1ccc(N2C(=O)CC(Sc3ccccc3N)C2=O)cc1Cl (stereo unspecified)
inactive: [1] -15.5% | [2] -35.6% | [3] -11.9%

CCn1c(C)nc2cc(S(=O)(=O)CS(C)(=O)=O)ccc21
inactive: [1] 17% | [2] -12.8% | [3] 19.8%

O=c1c(=O)n(CCO)n(CCO)c(=O)n1CCO
inactive: [1] -29.7% | [2] -28.9% | [3] -18.1%

Nc1ccc2[nH]c(-c3ccccc3)cc(=O)c2c1
inactive: [1] -38% | [2] -33.8% | [3] -15.9%

Cn1c(=S)sc2ccc3ccccc3c21
inactive: [1] -17.4% | [2] -11.1% | [3] -25.9%

Cc1ccc(N2CSC(=S)N(c3ccc(C)cc3)C2)cc1
inactive: [1] -10.4% | [2] -25.9% | [3] 46.6%
